The values that follow are results of earlier work, collected in PubChem BioAssay AID977610.

Each structure is given as a SMILES string. The campaign covered roughly 3,600 compounds. About 3,600 (100%) were called active. No cut-off is given here; in the data, nearly all actives have Ki up to about 18000 µM. The set was probably picked from earlier hits. The list shows a part of the results.

This data set in a line: PubChem AID 977610. To be noted: PDB protein-ligand complexes, literature Ki.

Broadly, the Ki is a dissociation constant, usually derived from enzyme kinetics or from competition with a known ligand. Turning to `ON1CC=CCC1=S`, the Ki (protein: Carbonic anhydrase 2 (H94D mutation), PDB entry 4jss) was 500 µM (active). Regarding `CC(C)(C)n1nc(-c2cccc3ccccc23)c2c(N)ncnc21`, the Ki (protein: Aminoglycoside 3'-phosphotransferase AphA1-IAB, PDB entry 4gkh) was 21.5 µM (active). Take `C[C@H](C[P+](O)(O)[C@H](Cc1ccccc1)NC(=O)[C@H](N)Cc1nn[nH]n1)C(=O)N[C@@H](C)C(N)=O`: the Ki (protein: ANGIOTENSIN-CONVERTING ENZYME, PDB entry 4bxk) is 0.0112 µM (active). For `CC(=O)N[C@@H](CC(=O)O)C(=O)N[C@@H](Cc1ccccc1)[P+](O)(O)C[C@@H](C)C(=O)N[C@@H](C)C(N)=O`, for the setting “protein: Angiotensin Converting Enzyme N domain glycsoylation mutant (Ndom389), PDB entry 3nxq”, the Ki is 0.007 µM (active).

In the case of `CC(=O)N[C@@H](CC(C)C)C(=O)N[C@H](C(=O)N[C@@H](Cc1ccccc1)C(=O)N[C@]1(C)CCCCCC/C=C/CCC[C@@](C)(C(=O)N[C@@H](CO)C(=O)N[C@@H](C)C(=O)N[C@@H](C)C(=O)O)NC(=O)[C@H](CC2CCC2)NC(=O)[C@H](CCC(N)=O)NC(=O)[C@H](C)NC(=O)[C@H](Cc2c[nH]c3ccccc23)NC(=O)[C@H](Cc2ccc(O)cc2)NC(=O)[C@H](CCC(=O)O)NC1=O)[C@@H](C)O`, the Ki (protein: Protein Mdm4, PDB entry 4n5t) was 0.007 µM (active). As for `CS[C@@H](CCCC1C(=O)NC(N)NC1N)c1ccc(C(=O)N[C@@H](CCC(=O)O)C(=O)O)cc1` (stereo partly drawn), where the note is “protein: Trifunctional purine biosynthetic protein adenosine-3, PDB entry 4ew2”, the Ki is 0.21 µM (active). In the case of `CS[C@H](CCCC1C(=O)NC(N)NC1N)c1ccc(C(=O)N[C@@H](CCC(=O)O)C(=O)O)cc1` (stereo partly drawn), the Ki (protein: Trifunctional purine biosynthetic protein adenosine-3, PDB entry 4ew3) was 0.18 µM (active).

As to `NC(=O)[C@H]1CCCc2c1[nH]c1ccc(Cl)cc21`, the Ki (protein: NAD-DEPENDENT PROTEIN DEACETYLASE SIRTUIN-3, MITOCHONDRIAL, PDB entry 4bvb) is 33.4 µM (active). Turning to `CC(C)N(C[C@H]1O[C@@H](n2cnc3c(N)ncnc32)[C@H](O)[C@@H]1O)C1CC(CCc2nc3ccc(C(C)(C)C)cc3[nH]2)C1` (stereo partly drawn), where the note is “protein: Histone-lysine N-methyltransferase, H3 lysine-79 specific, PDB entry 4hra”, the Ki was 8e-05 µM (active).

Turning to `OC[C@H]1OCC[C@@H](O)[C@H]1O`, the Ki (protein: GALACTOCEREBROSIDASE, PDB entry 4ccd) was 32 µM (active). `O=C(O)CCC(=O)O`: the Ki (protein: Delta-1-pyrroline-5-carboxylate dehydrogenase, mitochondrial, PDB entry 4lh2) was 58000 µM (active). As to `N[C@@H](CCCNC(=O)C[P+](O)(O)O)C(=O)O`, for the setting “protein: human ornithine transcarbamylase, PDB entry 1oth”, the Ki was 0.1 µM (active). Turning to `OC[C@@H]1[C@@H](O)[C@H](O)[C@@H](O)[C@@H]1NCc1ccc(Br)cc1`, the Ki (protein: strictosidine glucosidase, PDB entry 3zj8) is 127 µM (active). Regarding `N[C@@H](c1ccc(-n2cccn2)cc1)[P+](O)(O)O`, the Ki reads like this: (protein: M1 family aminopeptidase, PDB entry 4k5o) 104 µM (active); (protein: M17 leucyl aminopeptidase, PDB entry 4k3n) 0.011 µM (active). Turning to `NC(N)Nc1ccc([C@H](N)[P+](O)(O)O)cc1`, where the note is “protein: M1 family aminopeptidase, PDB entry 4k5n”, the Ki was 127 µM (active). As for `NC(N)c1ccc([C@H](N)[P+](O)(O)O)cc1`, for the setting “protein: M1 family aminopeptidase, PDB entry 4k5p”, the Ki was 345 µM (active).

Turning to `NC(N)Nc1ccc(C=O)cc1`, the Ki (protein: Bovine beta trypsin, PDB entry 1gbt) is 10000 µM (active). Consider `C=CCNC(=O)[C@@H](NC(=O)[C@@](O)(CCCN(Cc1ccc(-c2cccs2)cc1)NC(=O)[C@@H](NC(=O)OC)C(C)(C)C)Cc1ccc(CC=C)cc1)C(C)C`, for which the Ki (protein: HIV-1 protease, PDB entry 4cpr) was 0.035 µM (active). As to `C=CCNC(=O)[C@@H](NC(=O)[C@@](O)(CCCN(Cc1ccc(-c2cccnc2)cc1)NC(=O)[C@@H](NC(=O)OC)C(C)(C)C)Cc1ccc(CC=C)cc1)C(C)C`, the Ki (protein: HIV-1 protease, PDB entry 4cpq) was 0.018 µM (active). For `CCCNC(=O)[C@@H](NC(=O)[C@@](O)(CCCN(Cc1ccc(-c2ccncc2)cc1)NC(=O)[C@@H](NC(=O)OC)C(C)(C)C)Cc1ccc(CCC)cc1)C(C)C`, the Ki (protein: HIV-1 protease, PDB entry 4cp7) was 0.0078 µM (active). As for `C=CCNC(=O)[C@@H](NC(=O)[C@@](O)(CCCN(Cc1ccc(Br)cc1)NC(=O)[C@@H](NC(=O)OC)C(C)(C)C)Cc1ccccc1)C(C)(C)C`, the Ki (protein: PROTEASE, PDB entry 3zps) was 0.005 µM (active).

With `CC1=C(C(=O)O)N[C@@H]([C@@H](C=O)NC(=O)Cc2cccs2)SC1`, the inhibitory constant (Ki) (protein: Carboxylesterases, PDB entry 4ivk) is 140 µM (active).

Take `Cc1cc(C)nc(N)n1`: for the setting “protein: PDE10A2, PDB entry 4llx”, the inhibitory constant (Ki) is 1300 µM (active).

Consider `CNc1nc2cc3nc[nH]c(=O)c3cc2[nH]1`, for which the Ki by setting is: (protein: Queuine tRNA-ribosyltransferase, PDB entry 3GEV) 2.9 µM (active); (protein: Queuine tRNA-ribosyltransferase, PDB entry 3V0Y) 4.1 µM (active). For `CC(C)[C@@H]1NC(=O)[C@H](CCC(=O)O)NC(=O)[C@H](Cc2ccc(O)cc2)NC(=O)[C@H](CCCNC(N)N)NC(=O)[C@H](CO)NC(=O)[C@@H](NC(=O)[C@H](C)N)CSCc2cc3cc(c2)CSC[C@H](NC(=O)[C@H](CC(=O)O)NC1=O)C(=O)N[C@@H](CCCNC(N)N)C(=O)NCC(=O)N[C@@H](CCCNC(N)N)C(=O)N[C@H](CO)C(=O)N[C@@H](CO)C(=O)N[C@@H](C)C(=O)N[C@H](C(=O)NCC(N)=O)CSC3`, the Ki (protein: Urokinase-type plasminogen activator (C122A, N145Q mutation), PDB entry 4jk5) is 0.028 µM (active). Turning to `CC[C@H]1NC(=O)[C@H](CCCNC(N)N)NC(=O)CNC(=O)[C@H](CCCNC(N)N)NC(=O)[C@@H]2CSCc3cc(cc(c3)CSC[C@@H](C(=O)NCC(N)=O)NC(=O)[C@H](C)NC(=O)[C@H](CO)NC1=O)CSC[C@H](NC(=O)[C@H](C)N)C(=O)N[C@@H](CO)C(=O)N[C@@H](CCCNC(N)N)C(=O)N[C@@H](Cc1ccc(O)cc1)C(=O)N[C@@H](CCC(=O)O)C(=O)N[C@@H](C(C)C)C(=O)N[C@@H](CC(=O)O)C(=O)N2`, under “protein: Urokinase-type plasminogen activator (C299A, N322Q mutation), PDB entry 4jk6”, the Ki was 0.064 µM (active).
